Test results taken from ChEMBL document CHEMBL3988442, “University of Dundee, Small-Polar-MMV Screening Library” (2021).
In all, about 48,000 compounds went through this assay and about 13,000 (27%) showed an effect of 50% or more. Some of the results follow.

tested on: Wolbachia pipientis; test: Anti-Wolbachia Cell-Based Screen; assay type: functional; set-up: scale not given: in the data most compounds retested in dose-response had high values; details: 5 µM

SMILES | Percent Effect [%]
Cc1nc(-c2ccccc2)n(CC(=O)NC(C2CC2)C2CC2)n1 | -13.82
COc1cc(CNC2CCN(c3ccccc3)C2)cc(OC)c1OC (configuration not stated) | 0.4794
Cc1nc(CCNC2CCN(Cc3ccccc3)C2)sc1C (configuration not stated) | -12.11
Cc1nn(C)c(N2CCOCC2)c1CNCC1CCN(C2CC2)C1 (configuration not stated) | -9.16
Cc1nc(CN2CCCC(CCc3ccc(F)c(F)c3)C2)c[nH]1 (configuration not stated) | -4.452
Cc1cc(C2CCCN(C(=O)COc3cccc(F)c3)C2)n[nH]1 (configuration not stated) | -5.532
O=C(NCCn1ccnc1)N1CCN(Cc2cccnc2)CC1 | 109.3
Cc1ccc2cnn(CCC(=O)Nc3c(C)nn(C)c3C)c2c1 | -9.349
O=C(O)C(F)(F)F.O=C(c1cscn1)N1CCC2(CN(Cc3nccs3)C2)C1 | 5.214
COCC(=O)N1CC[C@H]2C[C@H](c3nc(C)no3)O[C@@H]2C1 | 4.349
COc1nc2c(cc1C(=O)NCc1noc(Cc3cccs3)n1)CCC2 | -29.09
CC(C)CN1CCCn2nc(CNC(=O)CCCc3cn[nH]c3)cc2C1 | -2.664
CCCN1CCC(N2CCC(Cn3cc(C4CC4)nn3)CC2)CC1 | -14.8
Cc1ccc([C@@H]2CN(S(=O)(=O)Cc3ccccc3)C[C@H]2N(C)C)cc1 | 2.624
O=C(Nc1ccccc1OC(F)(F)F)C1CCS(=O)(=O)C1 (configuration not stated) | 4.045
CCOCCn1c(=O)n(Cc2ccc(F)cc2)c2ncc(C(=O)O)cc21 | 0.5283
Cc1[nH]c(=O)c(C#N)cc1C(=O)N1C[C@@H](CN2CCCC2)C[C@H](CO)C1 | 10.61
CN(C)C1CCN(C(=O)c2ccnn2-c2ccc3ccccn23)CC1.O=C(O)C(F)(F)F | 64.37
CC(C)CNC(=O)CNC(=O)NC(C)COc1ccccc1F (configuration not stated) | 103.7
CCOc1cc([C@@H]2N[C@H](c3nccs3)Cc3ccsc32)ccc1OC | 100.4
O=C1CC(C(=O)N2CCc3sccc3C2)CN1Cc1cccnc1 (configuration not stated) | -4.394
NC(=O)CN1CCC(Nc2ccnc3ccc(Cl)cc23)CC1 | 13.98
Cc1cccc(-c2ccc(C(=O)NCCN(C)C3CC3)c(=O)[nH]2)c1 | -2.901

SMILES | Percent Effect [%]
CC(OCC(F)(F)F)C(=O)N1CCN(S(C)(=O)=O)CC1 (configuration not stated) | -14.66
COc1ccc(-c2noc(C(=O)NCCN3CCCCC3)n2)cc1OC | -3.645
OC[C@H]1CN(Cc2c(Cl)cncc2Cl)C[C@H]1CN1CCCCCC1 | -60.78
CS(=O)(=O)NC[C@]12COC[C@H]1CN(Cc1ccc3c(c1)OCO3)C2.O=C(O)C(F)(F)F | 100.7
CCN(C(=O)CN1CCCC1c1cccs1)c1ccccc1C (configuration not stated) | 5.729
Cc1c(CN2CCCC2(C)C(=O)NC2CCCC2)cnn1C (configuration not stated) | 156.7
Cn1cnc(S(=O)(=O)NCCCN2CCCC2)c1Cl | 98.8
CC(=O)N1CC2(CCN(C(=O)c3ccoc3)C2)C1 | -7.067
CCCC(O)CN1CC(C)(C)CN(C(=O)CCc2ccccc2)CC1=O (configuration not stated) | 81.6
O=C(C1CCOC1)N1CCC(OCc2ccccc2)CC1 (configuration not stated) | 104.9
O=C(CCOc1ccccc1Cl)N1CCN(c2cnccn2)CC1 | 81.46
CC(C)C(=O)Nc1ccc2c(c1)ncn2CC(=O)NCCN(C)C | 87.82
Cc1ccc(-c2nc(CN3CCN(S(=O)(=O)N(C)C)CC3)cs2)o1 | 2.093
CCN1CCOCC12CCN(C(=O)Cc1cccs1)CC2.O=C(O)C(F)(F)F | 0.8444
COc1cccc(N2CCN(Cc3cc(C)cc(F)c3)CC2=O)c1 | 130.9
CCN(CC)C(=O)CSc1nc2c(cnn2CCO)c(=O)[nH]1 | 123.9
CN(CCCC1CCCC1)C(=O)c1cc(CN2CCC(O)CC2)on1 | -12.63
COCc1ncn2c1CN(S(=O)(=O)c1cccc(F)c1)CC2 | -3.986
CCNC(=O)[C@@H]1C[C@@H](N)CN1C(=O)Cc1cc(C)ccc1C | -80.39
O=C(c1cnc(-c2cnccn2)s1)N1CCCC(n2cccn2)C1 (configuration not stated) | 90.03
Cc1nn(C)c(C)c1C1CCCN1CC(=O)NC(C1CC1)C1CC1 (configuration not stated) | 8.112
Cc1ccc(NC2CCN(C(=O)COc3cccnc3)CC2)nn1 | 0.9961
Cc1cc(C(=O)NCC2CCCC2)c(C)n1-c1cccnc1 | 5.973

SMILES | Percent Effect [%]
COc1ccc(CN2CC3(CCNCC3)CCC2=O)c(F)c1F | -14.66
O=C(C1CCCCC1)N1CCC2(COc3ncccc3S(=O)(=O)N2)C1 (configuration not stated) | 116.2
CN1[C@@H](C(=O)NCC2CC2)C[C@@H]2CN(Cc3ccsc3)C[C@@H]21.O=C(O)C(F)(F)F.O=C(O)C(F)(F)F | 95.65
CCN(Cc1cc(Cl)ccc1OC)Cc1nccn1C | -15.12
CC(C)(C)c1nc(CN2CCCC2CCc2ccccc2)no1 (configuration not stated) | 0.152
Cc1noc(C)c1CC(=O)Nc1ccn(CC(N)=O)n1 | 108.2
Cc1cc(CN2CCN(CC3CC3)[C@@H]3CS(=O)(=O)C[C@@H]32)ccc1F | 0.5835
Cc1cc(C)n(CC2CCCCN2C(=O)c2sccc2C#N)n1 (configuration not stated) | -7.705
Cc1ncsc1CCN(C)C(=O)c1ccc(CN2CCCCC2)cc1 | -41.8
CN(C)Cc1cnc(C2CCN(C(=O)c3cc(F)cc(F)c3)C2)[nH]1 (configuration not stated) | 116.9
CCN1CCN(C)C(=O)C12CCN(Cc1csc(C)n1)CC2.O=C(O)C(F)(F)F | 113.1
Cc1c(Br)cccc1C(=O)NCc1cnn(C)c1 | -14.4
Cc1nn(C)cc1-c1ccnc(NCCN)n1 | 0.4357
c1ccc2c(N3CCSCC3)cnnc2c1 | -7.227
CN(C)[C@H]1CCN(c2nc(C(C)(C)C)nc3c2cnn3C)C1 | -2.508
O=C(O)c1ccc2c(c1)C1(CCCCC1)CN2C(=O)c1ccnnc1 | -1.269
CCOc1ccccc1CNC(=O)N(CC)C(C)c1cccnc1 (configuration not stated) | 2.92
Cc1cn2c(n1)CCC(NC(=O)c1cc(Br)cn1C)C2 (configuration not stated) | -1.001
Cn1ccc(CNC(=O)N2CCCC3(C2)OCCO3)c1 | -4.368
O=C(NCCCn1ccnc1)N1CCCC1c1ccncc1 (configuration not stated) | 0.09304
NC(=O)CN1CC2(CCC1=O)CCN(Cc1ccc(Cl)c(F)c1)CC2 | 13.87
